{
  "source": "PubChem BioAssay (NCATS)",
  "key": {"[1]": {"biological_target": "Cytochrome P450 2C9 (Homo sapiens) (UniProt P11712)", "sequence (P11712 whole entry, looked up)": "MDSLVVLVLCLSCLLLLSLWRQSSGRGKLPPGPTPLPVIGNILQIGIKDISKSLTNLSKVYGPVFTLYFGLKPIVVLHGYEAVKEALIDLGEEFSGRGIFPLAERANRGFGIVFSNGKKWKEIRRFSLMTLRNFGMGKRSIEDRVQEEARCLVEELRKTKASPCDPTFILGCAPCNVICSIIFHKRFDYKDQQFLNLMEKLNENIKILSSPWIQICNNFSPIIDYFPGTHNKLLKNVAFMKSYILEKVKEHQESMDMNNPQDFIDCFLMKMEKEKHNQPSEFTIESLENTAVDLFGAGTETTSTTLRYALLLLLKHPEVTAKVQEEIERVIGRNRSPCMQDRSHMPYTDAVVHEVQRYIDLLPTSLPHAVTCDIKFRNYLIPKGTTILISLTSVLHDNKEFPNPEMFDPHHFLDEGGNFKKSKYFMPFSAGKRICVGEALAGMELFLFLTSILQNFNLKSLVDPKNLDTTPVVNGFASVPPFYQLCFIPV", "assay": "qHTS Assay for Inhibitors and Substrates of Cytochrome P450 2C9 (AID 883); also: potency is read from the fitted curve at half-maximal effect; nearly all actives have a fitted effect of over 60% in size", "summary_of_the_method": "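10nM CYP2C9 + 100uM Luciferin-H (=KM), 25mM KPO4; cpd 10 min 37C; NADPH regen, 60 min 37C; stop/detect with P450 Glo-Buffer 20 min; luminescence. Norm. to 57uM sulphaphenazole as full inhibition.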"}, "CP215": {"test_system": "CP215", "assay": "qHTS profiling for inhibitors of Plasmodium falciparum proliferation (AID 504749); also: nearly all actives have a fitted effect of over 60% in size", "conditions": "P. falciparum in erythrocytes, SYBR Green DNA, 72 h; series mostly up to 28.7 µM", "summary_of_the_method": "(§1)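 Readout was DNA-dye fluorescence from lysed cultures, ex 485/em 535 nm. Parasitized red cells had grown 72 h with compound; data scaled between 0.29 uM artemisinin and DMSO wells and corrected using vehicle-only plates.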"}, "CP335": {"test_system": "CP335", "assay": "qHTS profiling for inhibitors of Plasmodium falciparum proliferation (AID 504749)", "conditions": "P. falciparum in erythrocytes, SYBR Green DNA, 72 h; series mostly up to 12.8 µM", "summary_of_the_method": "as §1"}, "[2]": {"assay": "NFAT Signaling Pathway (AID 444; active = well fitted curve in either direction with a large enough effect, not every such curve was filed as active)", "conditions": "Jurkat NFAT-bla M1, carbachol, beta-lactamase ratio, 5 h; at 17.2 µM (top of the series)", "summary_of_the_method": "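Jurkat cells with NFAT-driven β-lactamase reporter and co-expressed M1 receptor, stimulated with carbachol (final 1 uM, ~EC50), compound titration, 5 h at 37 °C. CCF4 loaded 1 h at RT; 460/530 nm ratio gave %activity and AC50.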"}, "7G8": {"test_system": "7G8", "assay": "qHTS profiling for inhibitors of Plasmodium falciparum proliferation (AID 504749)", "conditions": "P. falciparum in erythrocytes, SYBR Green DNA, 72 h; series mostly up to 12.8 µM", "summary_of_the_method": "as §1"}, "ICS": {"test_system": "ICS", "assay": "qHTS profiling for inhibitors of Plasmodium falciparum proliferation (AID 504749)", "conditions": "P. falciparum in erythrocytes, SYBR Green DNA, 72 h; series mostly up to 28.7 µM", "summary_of_the_method": "as §1"}, "[3]": {"biological_target": "Cytochrome P450 2D6 (Homo sapiens) (UniProt P10635)", "sequence (P10635 whole entry, looked up)": "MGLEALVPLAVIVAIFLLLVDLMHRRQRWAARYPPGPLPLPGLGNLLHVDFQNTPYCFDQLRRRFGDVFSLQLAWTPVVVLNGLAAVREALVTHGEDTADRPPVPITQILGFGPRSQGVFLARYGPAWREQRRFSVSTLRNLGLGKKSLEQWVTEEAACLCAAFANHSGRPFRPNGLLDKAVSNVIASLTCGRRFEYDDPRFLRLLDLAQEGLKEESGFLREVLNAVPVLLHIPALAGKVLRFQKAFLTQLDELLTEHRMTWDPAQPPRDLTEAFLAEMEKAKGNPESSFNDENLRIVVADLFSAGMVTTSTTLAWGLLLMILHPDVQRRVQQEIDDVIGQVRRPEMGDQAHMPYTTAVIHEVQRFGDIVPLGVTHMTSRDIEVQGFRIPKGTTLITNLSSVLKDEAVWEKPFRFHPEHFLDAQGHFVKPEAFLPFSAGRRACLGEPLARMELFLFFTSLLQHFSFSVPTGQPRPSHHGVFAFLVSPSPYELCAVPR", "assay": "qHTS Assay for Inhibitors and Substrates of Cytochrome P450 2D6 (AID 891)", "summary_of_the_method": "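Human CYP2D6 (5 nM) with 30 uM Luciferin-ME EGE (at Km) in 100 mM KPO4, compound preincubated 10 min, then NADPH regeneration system for 60 min at room temperature. Luciferin read by luminescence; normalized to 1.43 uM quinidine.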"}, "[4]": {"biological_target": "DNA dC->dU-editing enzyme APOBEC-3G (Homo sapiens) (UniProt Q9HC16)", "sequence (Q9HC16 whole entry, looked up)": "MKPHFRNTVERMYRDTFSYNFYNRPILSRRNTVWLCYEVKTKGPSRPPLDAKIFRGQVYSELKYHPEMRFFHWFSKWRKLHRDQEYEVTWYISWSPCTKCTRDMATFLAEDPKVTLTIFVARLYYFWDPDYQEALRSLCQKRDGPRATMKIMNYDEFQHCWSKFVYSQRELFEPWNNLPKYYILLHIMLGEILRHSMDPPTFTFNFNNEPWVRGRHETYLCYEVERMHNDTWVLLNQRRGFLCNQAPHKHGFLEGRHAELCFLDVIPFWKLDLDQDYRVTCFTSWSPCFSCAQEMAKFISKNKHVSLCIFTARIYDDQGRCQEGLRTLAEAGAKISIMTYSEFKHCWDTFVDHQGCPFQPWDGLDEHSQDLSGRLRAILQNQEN", "assay": "qHTS for inhibitors of Vif-A3G interactions: Validation (AID 588379)", "summary_of_the_method": "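HeLa cells stably expressing Vif and A3G-eYFP, 700 cells/well, incubated overnight at 37 deg C, then exposed to compound overnight at 37 deg C. Inhibition of Vif-mediated degradation read as increased yellow fluorescence (Ex 488/Em 500-530) by laser-scanning cytometry.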"}},
  "note": "Values without a mark were called inactive. Inconclusive results are not listed. Where a call stands in place of a potency, no number is given. Activity calls are given as the source filed them. Unless noted, calls follow the shape of the dose curve; as a rule, active = well fitted curve in the direction sought with a large enough effect; inconclusive = small, poorly fitted or top-dose-only effect, or another doubt; inactive = no such curve, though single readings can be large; an effect the other way counts as inactive or inconclusive. For potency in this document: potency is read from the fitted curve at half-maximal effect; nearly all actives have a fitted effect of over 60% in size.",
  "data": [
    {"smiles": "CC(C)c1c(CN(C)[C@@H](C)Cc2ccccc2)n(C)n(-c2ccccc2)c1=O", "values": [
      {"measurement": "Potency", "setting": "[1]", "value": "7.94 µM (active)"},
      {"measurement": "Potency", "setting": "CP215", "value": "inactive"},
      {"measurement": "Potency", "setting": "CP335", "value": "inactive"}
    ]},
    {"smiles": "CC(=O)[C@@H]1CC[C@H]2[C@H]3CC[C@H]4C[C@@H](O)CC[C@]4(C)[C@@H]3C(=O)C[C@@]12C", "values": [
      {"measurement": "activity change, negative = inhibition", "setting": "[2]", "value": -7.61, "unit": "%"}
    ]},
    {"smiles": "C[C@]12CC[C@H]3[C@@H](CCC4=CC(=O)CC[C@@]43C)[C@@H]1CC[C@@H]2O", "values": [
      {"measurement": "Potency", "setting": "7G8", "value": "inactive"},
      {"measurement": "Potency", "setting": "ICS", "value": "inactive"}
    ]},
    {"smiles": "CCCN(C/C=C\\I)[C@@H]1CCc2ccc(O)cc2C1", "values": [
      {"measurement": "Potency", "setting": "[3]", "value": "0.0158 µM (active)"},
      {"measurement": "outcome", "setting": "[4]", "value": "inactive"}
    ]}
  ]
}
